From the supplement of paper PMC9023506 come the findings set out here.

Counter-ions that a name gives are not always drawn.

The test system of this test is Danio rerio larvae (5 dpf). Nature of the test: activity during first hour (no stimuli), difference vs DMSO (percentage points (treated minus DMSO)); higher = more of the behaviour than the DMSO vehicle control. The settings on record: 10 µM; exposure time: 3 h pre-incubation + 3 h imaging. As to the method: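 5-dpf wild-type zebrafish larvae were imaged in 96-well plates. They were treated with 190 Tocris FDA-approved drugs at 10 µM (1 µl/ml DMSO) for 3 h before and 3 h during imaging at 28.5 °C, 48 larvae per drug. Automated image analysis gave % time moving and optomotor responses. Values are drug group mean minus DMSO vehicle mean (n=844), in percentage points, for 10 behaviours.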
Consider `CCOC(=O)[C@H](CCc1ccccc1)N[C@@H](C)C(=O)N1[C@H](C(=O)O)C[C@@H]2CCC[C@@H]21` [Ramipril], for which the “activity during first hour” value turned out to be 2.6. With `CN[C@H]1CC[C@@H](c2ccc(Cl)c(Cl)c2)c2ccccc21` [Sertraline hydrochloride], the “activity during first hour” value was -24.2. Regarding `CC(C)c1nc(N(C)S(C)(=O)=O)nc(-c2ccc(F)cc2)c1/C=C/[C@@H](O)C[C@@H](O)CC(=O)O` [Rosuvastatin calcium], the “activity during first hour” value worked out at 3.37.

As to `CCCCCCCN(CC)CCCC(O)c1ccc(NS(C)(=O)=O)cc1` (stereo not given) [Ibutilide hemifumarate], the “activity during first hour” value was -4.99.

Consider `Clc1ccc(COC(Cn2ccnc2)c2ccc(Cl)cc2Cl)c(Cl)c1` (stereo not given) [Miconazole nitrate], for which the “activity during first hour” value is -18.4. Turning to `Cc1nnc(C(C)C)n1C1C[C@H]2CC[C@@H](C1)N2CC[C@H](NC(=O)C1CCC(F)(F)CC1)c1ccccc1` (stereo in doubt) [Maraviroc], the “activity during first hour” value was -3.61. With `CC(C)COCC(CN(Cc1ccccc1)c1ccccc1)N1CCCC1` (stereo not given) [Bepridil hydrochloride], the “activity during first hour” value was 0.257. On to `CCCc1nc(C(C)(C)O)c(C(=O)O)n1Cc1ccc(-c2ccccc2-c2nnn[nH]2)cc1` [Olmesartan], for which the “activity during first hour” value was 12.1.

Consider `C#CCN[C@@H]1CCc2ccccc21` [Rasagiline mesylate], for which the “activity during first hour” value turned out to be 4.92.

On to `Nc1cccc2c1CN(C1CCC(=O)NC1=O)C2=O` (stereo not given) [Lenalidomide], for which the “activity during first hour” value was -5.68. `CC(C)c1nc(CN(C)C(=O)N[C@H](C(=O)N[C@@H](Cc2ccccc2)C[C@H](O)[C@H](Cc2ccccc2)NC(=O)OCc2cncs2)C(C)C)cs1` [Ritonavir]: the “activity during first hour” value is -0.488.

For `CC(c1cc2ccccc2s1)N(O)C(N)=O` (stereo not given) [Zileuton], the “activity during first hour” value is -0.123.

For the molecule `Brc1c(NC2=NCCN2)ccc2nccnc12`, the “activity during first hour” value is -17.

On to `CCOC(=O)c1ncn2c1CN(C)C(=O)c1cc(F)ccc1-2` [Flumazenil], for which the “activity during first hour” value worked out at 2.88. On to `CCc1ccc(CCOc2ccc(CC3SC(=O)NC3=O)cc2)nc1` (stereo not given) [Pioglitazone hydrochloride], for which the “activity during first hour” value is -5.36. For `COc1cc2nc(N3CCN(C(=O)c4ccco4)CC3)nc(N)c2cc1OC` [Prazosin hydrochloride], the “activity during first hour” value is -3.12. Take `CNC(=O)c1cc(Oc2ccc(NC(=O)Nc3ccc(Cl)c(C(F)(F)F)c3)cc2)ccn1` [Sorafenib]: the “activity during first hour” value was 3.08. Under `NC(=O)N1c2ccccc2C=Cc2ccccc21` [Carbamazepine] stands -2.68; under `C#C[C@]1(O)CC[C@H]2[C@@H]3CCC4=CC(=O)CC[C@@H]4[C@H]3CC[C@@]21CC` [Levonorgestrel], -8.15. Then `CN(C)CC/C=C1/c2ccccc2COc2ccc(CC(=O)O)cc21` [Olopatadine hydrochloride], with -0.591; and `CCc1nc(N)nc(N)c1-c1ccc(Cl)cc1` [Pyrimethamine], with -0.915. Then `Clc1ccc2nsnc2c1NC1=NCCN1` [Tizanidine hydrochloride], with -14.2.

Turning to `Nc1ccn([C@@H]2O[C@H](CO)[C@@H](O)C2(F)F)c(=O)n1` [Gemcitabine hydrochloride], the “activity during first hour” value was -4.38.

Regarding `CN1CC2c3ccccc3Oc3ccc(Cl)cc3C2C1` (stereo not given) [Asenapine maleate], the “activity during first hour” value worked out at 38.5. Under `CN(C)CCC[C@@]1(c2ccc(F)cc2)OCc2cc(C#N)ccc21` [Escitalopram oxalate] stands -24.4; under `CCCN(CCC)S(=O)(=O)c1ccc(C(=O)O)cc1` [Probenecid], -2.71.

`COC(=O)C1=C(C)NC(C)=C(C(=O)OC(C)C)C1c1cccc2nonc12` (stereo not given) [Isradipine]: the “activity during first hour” value stood at 0.0385. Under `Cn1cnc([N+](=O)[O-])c1Sc1ncnc2[nH]cnc12` [Azathioprine] stands 7.36; under `CC(C)n1c(/C=C/C(O)CC(O)CC(=O)O)c(-c2ccc(F)cc2)c2ccccc21` (stereo not given) [Fluvastatin sodium], 1.98; under `C[C@@H](O[C@H]1OCCN(Cc2n[nH]c(=O)[nH]2)[C@H]1c1ccc(F)cc1)c1cc(C(F)(F)F)cc(C(F)(F)F)c1` [Aprepitant], -7.38. As to `Nc1nc(Cl)nc2c1ncn2[C@@H]1O[C@H](CO)[C@@H](O)[C@@H]1F` [Clofarabine], the “activity during first hour” value was -3.77.

For `OCCOCCN1CCN(C2=Nc3ccccc3Sc3ccccc32)CC1` [Quetiapine hemifumarate], the “activity during first hour” value amounted to 12.9. With `CCCc1nn(C)c2c(=O)[nH]c(-c3cc(S(=O)(=O)N4CCN(C)CC4)ccc3OCC)nc12` [Sildenafil citrate], the “activity during first hour” value is -13.4.

On to `CNS(=O)(=O)Cc1ccc2[nH]cc(CCN(C)C)c2c1` [Sumatriptan succinate], for which the “activity during first hour” value amounted to 7.71. Under `CN(CCOc1ccc(CC2SC(=O)NC2=O)cc1)c1ccccn1` (stereo not given) [Rosiglitazone] stands 2.2. `CCCCCCCCc1ccc(CCC(N)(CO)CO)cc1`: the “activity during first hour” value was -17.7.

In the case of `CCOC(=O)N1CCC(=C2c3ccc(Cl)cc3CCc3cccnc32)CC1` [Loratidine], the “activity during first hour” value is -17.

As for `COc1ccc(C[C@@H](C)NC[C@H](O)c2ccc(O)c(NC=O)c2)cc1` [Arformoterol tartrate], the “activity during first hour” value was 45.9. As to `O=C1CCc2cc(OCCCCc3nnnn3C3CCCCC3)ccc2N1` [Cilostazol], the “activity during first hour” value worked out at 10.3.

With `CC(C)N(CCCCOCC(=O)NS(C)(=O)=O)c1cnc(-c2ccccc2)c(-c2ccccc2)n1` [Selexipag], the “activity during first hour” value was 4.1.
